# From PubChem BioAssay (NCATS)
# Records with an inconclusive call do not appear. Active and inactive are the calls of the source. Unless noted, calls follow the shape of the dose curve; as a rule, active = well fitted curve in the direction sought with a large enough effect; inconclusive = small, poorly fitted or top-dose-only effect, or another doubt; inactive = no such curve, though single readings can be large; an effect the other way counts as inactive or inconclusive.
# How the values were obtained:
# [1] = qHTS drug screen for cell cycle checkpoint inhibitors in PARPi-resistant BRCA-mutant ovarian cancer cell lines. (AID 1963452; calls by dose curve; also: potency is read from the fitted curve at half-maximal effect); settings: PEO1/OlaR viability, CellTiter-Glo luminescence, 96 h; for Z-AUC: stronger effect = lower value
# How it was run: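 PEO1, PEO4 and PEO1/OlaR ovarian cancer cells, 600 per well, exposed 96 h at 37C to a dilution series. Viability read by CellTiter-Glo luminescence, normalized to DMSO and empty wells; activity summarized as Z-AUC.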
# [2] = Primary redox qHTS assay for identification of artifact compounds. (AID 1845223); settings: Amplex Red/HRP redox cycling with DTT, fluorescence; series mostly up to 53.8 µM;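 also: 0% = DMSO and 100% = reference compound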
# How it was run: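 Amplex Red (25 uM) and HRP (250 mU/mL) in HBSS, with compounds for 15 min, then 250 uM DTT for 30 min, room temperature, dark. Fluorescence 525/598 nm read; normalized to DMSO and 10 uM DA3003; Hill fit.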
# [3] = qHTS profiling for inhibitors of Plasmodium falciparum proliferation (AID 504749); also: nearly all actives have a fitted effect of over 60% in size; also: potency is read from the fitted curve at half-maximal effect;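 as to activity, negative = inhibition: 0% = DMSO vehicle and full inhibition = artemisinin control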; settings: P. falciparum in erythrocytes, SYBR Green DNA, 72 h
# How it was run: (§1)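 Infected RBCs, 0.3% parasitemia/2.5% Hct final; cpd 72 h, 37 C, 5% CO2; lysis buffer with saponin/triton/SYBR Green I, o/n RT dark; FI 485/535; norm. to artemisinin (0.29 uM) and DMSO.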
# 3D7 = experiment: as above; settings: P. falciparum in erythrocytes, SYBR Green DNA, 72 h; series mostly up to 28.7 µM
# How it was run: as §1
# 7G8 = experiment: as above; settings: P. falciparum in erythrocytes, SYBR Green DNA, 72 h; series mostly up to 28.7 µM
# How it was run: as §1
# AA1029 = experiment: as above; settings: P. falciparum in erythrocytes, SYBR Green DNA, 72 h; series mostly up to 28.7 µM
# How it was run: as §1
# AS120 = experiment: as above; settings: P. falciparum in erythrocytes, SYBR Green DNA, 72 h; series mostly up to 28.7 µM
# How it was run: as §1
# ATS189 = experiment: as above; settings: P. falciparum in erythrocytes, SYBR Green DNA, 72 h; series mostly up to 28.7 µM
# How it was run: as §1
# ATS95 = experiment: as above; settings: P. falciparum in erythrocytes, SYBR Green DNA, 72 h; series mostly up to 28.7 µM
# How it was run: as §1
# [4] = biological target: Cytochrome P450 2C9 (Homo sapiens) (UniProt P11712); experiment: qHTS for inhibitors of CYP2C9 against the NCATS DSHEA and TCM libraries (AID 1919973); settings: recombinant CYP2C9 enzyme activity, luminescence; series mostly up to 34.1 µM;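 also: luminogenic pro-luciferin CYP2C9 substrate turned into luciferin with NADPH regeneration; % is scaled to controls: 0 for no effect and ±100 for the full control effect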
# Chain of Cytochrome P450 2C9 (Homo sapiens) (P11712 whole entry, looked up): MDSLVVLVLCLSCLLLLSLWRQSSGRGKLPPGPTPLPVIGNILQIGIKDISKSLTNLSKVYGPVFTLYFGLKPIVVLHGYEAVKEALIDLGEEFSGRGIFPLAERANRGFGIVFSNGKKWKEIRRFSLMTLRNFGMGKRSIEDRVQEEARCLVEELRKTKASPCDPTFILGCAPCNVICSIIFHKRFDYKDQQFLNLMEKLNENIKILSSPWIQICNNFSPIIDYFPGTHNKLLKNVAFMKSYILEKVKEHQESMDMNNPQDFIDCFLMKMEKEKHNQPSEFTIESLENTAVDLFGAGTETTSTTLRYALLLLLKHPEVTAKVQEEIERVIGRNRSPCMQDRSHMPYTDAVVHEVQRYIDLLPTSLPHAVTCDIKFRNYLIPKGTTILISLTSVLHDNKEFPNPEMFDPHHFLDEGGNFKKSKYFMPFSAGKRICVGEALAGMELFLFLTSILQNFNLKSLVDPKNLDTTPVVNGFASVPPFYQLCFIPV
# How it was run: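 Luminescent P450-Glo format: compounds preincubated 15 min with enzyme and luciferin substrate, reaction run 30-45 min after NADPH regeneration solution. Intraplate controls: ketoconazole for CYP3A4 and CYP2C19, sulfaphenazole for CYP2C9.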
# [5] = KB-3-1 P-gp reporter qHTS against the NCATS DSHEA and TCM libraries (AID 1919975); settings: KB-3-1 parental cells, CellTiter-Glo luminescence viability, 72 h; series mostly up to 26.1 µM; also: 0% is about no effect
# How it was run: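 CellTiter-Glo luminescence viability readout; KB-3-1 parental cells, 500/well, attached ~4 h, then compound for ~72 h, 37C, 5% CO2. Bortezomib intraplate control.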
# [6] = qHTS Counterscreen for compound interference against the NCATS DSHEA and TCM libraries (AID 1919978); settings: firefly luciferase detection reagent interference, luminescence;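 also: compounds preincubated with 1 µM D-luciferin or buffer before detection reagent; % of control where 0% means no effect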
# How it was run: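 Luminescence counterscreen for detection-kit interference: compounds at 19.5 nM–39.8 uM final, 15 min RT with 1 uM D-luciferin or buffer only; detection reagent added, 30 min RT, then read.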
# [7] = Dual reporter qHTS for agonist of Pregnane X Receptor (hPXR) against the NCATS DSHEA and TCM libraries: Fluorescence readout (AID 1920058); settings: PXR dual reporter cells; series mostly up to 40 µM; also: 0% is about no effect
# How it was run: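 hPXR-Luc HepG2 cells, 2000/well in charcoal-stripped serum, attached 5 h, dosed for ~24 h at 37 °C. Fluorescence read is CellTiter-Fluor viability (Ex/Em 405/540 nm); rifampicin positive, tetraoctyl ammonium bromide (92 µM) cytotoxicity controls.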
# [8] = biological target: Nuclear receptor subfamily 1 group I member 2 (Homo sapiens) (UniProt O75469); experiment: Dual reporter qHTS for agonist of Pregnane X Receptor (hPXR) against the NCATS DSHEA and TCM libraries: Luminescence readout (AID 1920059); settings: hPXR dual reporter cells, luciferase luminescence agonist; series mostly up to 40 µM; also: 0% is about no effect
# Chain of Nuclear receptor subfamily 1 group I member 2 (Homo sapiens) (O75469 whole entry, looked up): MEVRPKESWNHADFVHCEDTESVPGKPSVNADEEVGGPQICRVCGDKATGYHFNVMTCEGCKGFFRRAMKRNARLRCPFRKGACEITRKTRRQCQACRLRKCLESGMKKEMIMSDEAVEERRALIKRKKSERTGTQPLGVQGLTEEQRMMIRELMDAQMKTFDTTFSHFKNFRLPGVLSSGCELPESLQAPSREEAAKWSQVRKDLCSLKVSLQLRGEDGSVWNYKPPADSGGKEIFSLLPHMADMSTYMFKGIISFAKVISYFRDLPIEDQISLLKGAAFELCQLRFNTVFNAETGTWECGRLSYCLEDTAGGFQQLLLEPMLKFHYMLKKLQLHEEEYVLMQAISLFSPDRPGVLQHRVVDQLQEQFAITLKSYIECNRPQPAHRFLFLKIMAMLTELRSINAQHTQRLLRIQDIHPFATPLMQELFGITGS
# How it was run: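 Luminescent PXR reporter read (ONE-Glo) after a CellTiter-Fluor viability read, following 24 h, 37C treatment of HepG2 cells stably carrying hPXR-Luc.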
# [9] = biological target: Nuclear receptor subfamily 1 group I member 2 (Homo sapiens) (UniProt O75469); experiment: Dual reporter qHTS for antagonist of Pregnane X Receptor (hPXR) against the NCATS DSHEA and TCM libraries: Luminescence Readout (AID 1920060); settings: hPXR dual reporter cells, luciferase luminescence, antagonist mode; series mostly up to 40 µM;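 also: HepG2 cells carrying hPXR luciferase reporter stimulated with rifampicin at 2 µM; 0% is about no effect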
# How it was run: (§2)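 hPXR-Luc HepG2 cells exposed 24 h at 37 C to compounds with 2 uM rifampicin in antagonist mode; luciferase luminescence measured by ONE-Glo, with CellTiter-Fluor viability read beforehand.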
# [10] = Dual reporter qHTS for antagonist of Pregnane X Receptor (hPXR) against the NCATS DSHEA and TCM libraries: Fluorescence Readout (AID 1920061); settings: PXR dual reporter cells, antagonist mode; series mostly up to 40 µM; also: 0% is about no effect
# How it was run: as §2
# [11] = measured here: PEO1 parental Z-AUC
# [12] = at 28.7 µM (top of the series), parasite line A
# [13] = at 28.7 µM (top of the series), parasite line B
structure (smiles),measurement,setting,value
CC[C@H](C)C(=O)O[C@H]1CCC=C2C=C[C@H](C)[C@H](CC[C@@H]3C[C@@H](O)CC(=O)O3)[C@H]21,Z-AUC,[1],1.25 (inactive)
same,Z-AUC,[1]; [11],1.13
same,Z-AUC,[1]; measured here: PEO4 Z-AUC,1.15
C[C@]12CCC(=O)C=C1[C@@H]1C[C@@H]1[C@H]1[C@@H]3[C@@H]4C[C@@H]4[C@@]4(CCC(=O)O4)[C@@]3(C)CC[C@@H]12,Z-AUC,[1],1.29 (inactive)
same,Z-AUC,[1]; [11],0.636
same,Z-AUC,[1]; measured here: PEO4 Z-AUC,1.11
Cc1cc2c(cc1CC(=O)c1sccc1S(=O)(=O)Nc1onc(C)c1Cl)OCO2,outcome,[2],inactive
same,Z-AUC,[1],0.64 (inactive)
same,Z-AUC,[1]; [11],0.98
same,Z-AUC,[1]; measured here: PEO4 Z-AUC,0.661
CC(C)(C)NC(=O)[C@@H]1CN(Cc2cccnc2)CCN1C[C@@H](O)C[C@@H](Cc1ccccc1)C(=O)N[C@H]1c2ccccc2C[C@H]1O,outcome,[2],inactive
CN(C)CC/C=C1/c2ccccc2COc2ccc(CC(=O)O)cc21,Z-AUC,[1],-0.218 (inactive)
same,Z-AUC,[1]; [11],0.35
same,Z-AUC,[1]; measured here: PEO4 Z-AUC,-0.471
COc1ccc(CN2CCN(C(c3ccc(F)cc3)c3ccc(F)cc3)CC2)c(OC)c1OC,outcome,[2],inactive
same,Potency,[3]; parasite line A,8.91 µM (active)
same,Potency,[3]; parasite line B,8.91 µM (active)
same,Potency,3D7,7.94 µM (active)
same,Potency,7G8,2.82 µM (active)
same,Potency,AA1029,10 µM (active)
same,Potency,AS120,7.08 µM (active)
same,Potency,ATS189,10 µM (active)
same,Potency,ATS95,12.6 µM (active)
O=C(OCCOCCO)c1ccccc1Nc1cccc(C(F)(F)F)c1,outcome,[2],inactive
same,"activity, negative = inhibition","[3]; at 12.8 µM (top of the series), parasite line A",9.49% (inactive)
same,"activity, negative = inhibition","[3]; at 12.8 µM (top of the series), parasite line B",3.82% (inactive)
same,Potency,3D7,inactive
same,Potency,7G8,inactive
same,Potency,AA1029,inactive
same,Potency,AS120,inactive
same,Potency,ATS189,inactive
same,Potency,ATS95,inactive
Cc1ccc(Nc2c(F)cccc2Cl)c(CC(=O)O)c1,outcome,[2],inactive
COC(=O)C1=C(C)NC(C)=C(C(=O)O[C@@H]2CCCN(Cc3ccccc3)C2)[C@@H]1c1cccc([N+](=O)[O-])c1,outcome,[2],inactive
C[C@]12C=CC(=O)C=C1CC[C@@H]1[C@@H]2[C@@H](O)C[C@@]2(C)[C@H]1CC[C@]2(O)C(=O)CO,Z-AUC,[1],-0.821 (inactive)
same,Z-AUC,[1]; [11],0.0884
same,Z-AUC,[1]; measured here: PEO4 Z-AUC,-0.444
Nc1ccn([C@@H]2O[C@H](CO)[C@@H](O)C2(F)F)c(=O)n1,outcome,[2],inactive
same,Potency,[1],0.0078 µM (active)
same,Z-AUC,[1]; [11],-3.27
same,Z-AUC,[1]; measured here: PEO4 Z-AUC,-1.86
CC(=O)O[C@]1(C(C)=O)CC[C@H]2[C@@H]3C[C@H](C)C4=CC(=O)CC[C@]4(C)[C@H]3CC[C@@]21C,outcome,[2],inactive
same,Z-AUC,[1],-1.26 (inactive)
same,Z-AUC,[1]; [11],-0.257
same,Z-AUC,[1]; measured here: PEO4 Z-AUC,0.0735
C[C@]12CC[C@@H]3c4ccc(O)cc4CC[C@H]3[C@@H]1C[C@@H](O)[C@@H]2O,Z-AUC,[1],-0.032 (inactive)
same,Z-AUC,[1]; [11],0.00281
same,Z-AUC,[1]; measured here: PEO4 Z-AUC,0.225
CCCCS(=O)(=O)N[C@@H](Cc1ccc(OCCCCC2CCNCC2)cc1)C(=O)O,outcome,[2],inactive
CC(=O)OCC(=O)[C@@]12N=C(C)O[C@@H]1C[C@H]1[C@@H]3CCC4=CC(=O)C=C[C@]4(C)[C@H]3[C@@H](O)C[C@@]12C,Z-AUC,[1],0.653 (inactive)
same,Z-AUC,[1]; [11],1.08
same,Z-AUC,[1]; measured here: PEO4 Z-AUC,0.153
COc1cc2c(cc1O)CC[C@@H]1[C@@H]2CC[C@]2(C)[C@@H](O)CC[C@@H]12,Z-AUC,[1],0.212 (inactive)
same,Z-AUC,[1]; [11],-0.545
same,Z-AUC,[1]; measured here: PEO4 Z-AUC,-0.454
C=CCc1ccc(O)c(OC)c1,outcome,[4],inactive
same,outcome,[5],inactive
same,max response,[6],-2.5% (inactive)
same,outcome,[7],inactive
same,outcome,[8],inactive
same,outcome,[9],inactive
same,outcome,[10],inactive
same,"activity, negative = inhibition",[3]; [12],9.84% (inactive)
same,"activity, negative = inhibition",[3]; [13],1.91% (inactive)
same,Potency,3D7,inactive
same,Potency,7G8,inactive
same,Potency,AA1029,inactive
same,Potency,AS120,inactive
same,Potency,ATS189,inactive
same,Potency,ATS95,inactive
Cc1ccc(C(=O)C(C)CN2CCCCC2)cc1 (stereo not drawn),outcome,[2],inactive
same,"activity, negative = inhibition",[3]; [12],1.87% (inactive)
same,"activity, negative = inhibition",[3]; [13],6.22% (inactive)
same,Potency,3D7,inactive
same,Potency,7G8,11.2 µM (active)
same,Potency,AA1029,inactive
same,Potency,AS120,inactive
same,Potency,ATS95,inactive
